Screening data as filed in PubChem.
Casp1 inh: qHTS Assay for Allosteric/Competitive Inhibitors of Caspase-1; P29466; Potency, µM (highest dose often 57.5 µM), for inactives: at the highest dose activity change, negative = inhibition, most hits filed as inhibitors; hit rate 0.03% among 75,000; Caspase-1 enzyme, Ac-WEHD-AFC fluorogenic rate;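 also: plate controls were vehicle for no effect and no substrate for full effect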
Target sequence (P29466 120-297 limits assumed): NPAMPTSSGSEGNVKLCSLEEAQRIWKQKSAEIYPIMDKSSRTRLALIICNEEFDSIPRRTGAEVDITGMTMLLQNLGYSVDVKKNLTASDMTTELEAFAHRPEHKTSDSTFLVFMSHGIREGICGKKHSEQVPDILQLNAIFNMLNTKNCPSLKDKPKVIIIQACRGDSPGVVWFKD
Target sequence (P29466 317-404 limits assumed): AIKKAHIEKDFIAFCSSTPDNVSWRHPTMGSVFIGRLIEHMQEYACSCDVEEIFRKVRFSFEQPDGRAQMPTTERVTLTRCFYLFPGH
DNA Pol III inh: qHTS Assay for Inhibitors of DNA Polymerase III Holoenzyme System. reconstituted DNA polymerase III holoenzyme replication, biochemical. Potency, µM (titrated, usually from 57.1 µM), inactives show at the highest dose activity change, negative = inhibition. hit rate 0.25% among 71,000. AID 603, 2007; also: % is scaled to controls: 0 for no effect and ±100 for the full control effect
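Reconstituted *E. coli* holoenzyme (0.35 nM Pol III, 1 nM beta, 154 nM SSB, 2 nM primase) was preincubated with compound for 15 min at RT. Synthesis on 1.4 nM ssM13Gori ran 35 min, then was stopped with PicoGreen/EDTA and read as dsDNA fluorescence.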
Casp7 inh: qHTS Assay for Allosteric/Competitive Inhibitors of Caspase-7; P55210; recombinant caspase-7, Ac-DEVD-AFC fluorescence rate; hit rate 0.02% among 75,000; Potency, µM (series often up to 57.5 µM), for inactives: at the highest dose activity change, negative = inhibition, most hits filed as inhibitors; active = well fitted inhibition curve with a large enough effect in the main read-out, with a control signal flat, not every such curve was filed as active; inconclusive = small, poorly fitted or top-dose-only effect, or a change in a side signal; also: % of control where 0% means no effect
Target sequence (P55210 24-198 limits assumed): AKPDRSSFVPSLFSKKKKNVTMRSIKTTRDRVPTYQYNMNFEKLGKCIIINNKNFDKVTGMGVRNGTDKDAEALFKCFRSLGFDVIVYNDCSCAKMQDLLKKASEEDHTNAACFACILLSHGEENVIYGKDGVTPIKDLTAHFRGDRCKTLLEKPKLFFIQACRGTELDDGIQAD
Target sequence (P55210 207-303 limits assumed): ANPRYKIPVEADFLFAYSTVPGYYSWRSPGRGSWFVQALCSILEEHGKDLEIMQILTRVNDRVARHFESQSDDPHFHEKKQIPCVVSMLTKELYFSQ
Tau filament bind: qHTS Assay for Tau Filament Binding; Microtubule-associated protein tau (Homo sapiens), P10636; recombinant tau filaments, thioflavin S fluorescence, 15 h; filaments grown with octadecylsulfate alongside compound; Potency, µM (highest dose often 57.1 µM), for inactives: at the highest dose activity change, negative = inhibition; hit rate 2% among 71,000; AID 596, 2007;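 also: % is scaled to controls: 0 for no effect and ±100 for the full control effect; actives lower thioflavin S fluorescence by blocking filaments or displacing dye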
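His-tagged recombinant human tau (exons 2, 3, 10; 1 uM final) fibrillized with 30 uM sodium octadecylsulfate, 15 h at 37 C, in pH 7.4 HEPES buffer with 10 uM thioflavine S and 5 mM DTT. Reduced ThS fluorescence (450/510 nm) marks activity.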
15-hLO inh: qHTS Assay for Inhibitors of 15-hLO (15-human lipoxygenase). Polyunsaturated fatty acid lipoxygenase ALOX15 (Homo sapiens), P16050. purified 15hLO-1, xylenol orange hydroperoxide absorbance. hit rate 1.4% among 74,000. Potency, µM (series often up to 57.1 µM), without a hit: top-dose activity change, negative = inhibition, usual class: inhibitors; also: % is scaled to controls: 0 for no effect and ±100 for the full control effect; nearly all actives have a fitted effect of over 55% in size
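40 nM 15hLO-1 + cpd, 15 min RT; start w/ 50 uM AA (final), 6 min RT; stop/detect w/ 200 uM XO + 300 uM Fe(II) in 50 mM H2SO4, 30 min; A573/A405. Buffer 25 mM Hepes pH 7.5, 0.01% Triton X-100. No-enzyme wells as negative control.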
* marks the source's active call; other numbers are inactive results; i = inactive; ? = inconclusive; · = no result shown; ! = not active in a repeat; [ ] = dose if it differs, or a comment. A selection: hits, their analogues and other compounds. The true share with any hit is near 3.2%. Unless noted, calls follow the shape of the dose curve; as a rule, active = well fitted curve in the direction sought with a large enough effect; inconclusive = small, poorly fitted or top-dose-only effect, or another doubt; inactive = no such curve, though single readings can be large; an effect the other way counts as inactive or inconclusive. Potency is read from the fitted curve at half-maximal effect.

SMILES | Casp1 inh | DNA Pol III inh | Casp7 inh | Tau filament bind | 15-hLO inh
O=C(Nc1cccc(N2CCCC2)c1)c1cccs1 | 0% | -3% | -2% | 13µM* | ?
CCc1nc(Nc2ccc(N3CCN(C(C)=O)CC3)cc2)c2oc3ccccc3c2n1 | -6% | -7% | -10% | 20µM* | -24%
Cc1ccc(NC2c3ncccc3C(=O)N2c2ccccc2C)cc1C (stereo unspecified) | -4% | -1% | -6% | ? | 25µM*
CN(C)c1ccc(-c2nc(NC3CCNCC3)c3ccccc3n2)cc1 | 1% | ? | -2% | i | -10%
CCS(=O)(=O)Nc1c(C(=O)O)[nH]c2ccccc12 | -2% | -6% | -5% | 20µM* | -1%
CN(C)CCN(Cc1ccccc1)S(=O)(=O)c1cccc2cccnc12 | 1% | -2% | 1% | -21% | -6%
COCc1cc(=O)[nH]c(Nc2nc(C)c3ccc(C)cc3n2)n1 | 2% | -1% | 2% | 2% | 6%
COc1ccc(OC)c(NS(=O)(=O)Cc2ccccc2)c1 | -1% | -6% | -2% | 16µM* | -19%
COc1cc(NC(=O)c2cc(C(C)C)on2)cc(OC)c1OC | 1% | -1% | -1% | -7% | -1%
CCC/C=C(\CCC)C(NC(=O)c1ccco1)c1ccc(C(=O)OC)cc1 (stereo unspecified) | -2% | -21% | -4% | -2% | ·
CCCCCCNC(=O)Nc1ccccc1 | 0% | 4%[11.4 µM] | 2% | -7%[11.4 µM] | -6%[11.4 µM]
COc1ccc2[nH]cc(CCNc3cc(-c4ccccc4OC)ncn3)c2c1 | -1% | -9% | -3% | -15% | -22%
Cc1ccc2[nH]c(=O)c(CN(Cc3ccc4c(c3)OCO4)Cc3nnnn3Cc3ccco3)cc2c1 | -15% | -4% | -12% | 35% | ?
CCOc1ccc(C(=O)Nc2ccc(N3CCCC3)cc2)cc1 | -4% | -8% | -1% | 10µM* | ?
CCCNC(=O)OC[C@@H]1O[C@H](CCO/N=C2\c3cc(OC)ccc3O[C@H](c3cccc(OC)c3)[C@H]2O)C=C[C@@H]1Oc1ccc(OC)cc1 | 0%[11.5 µM] | · | 1%[11.5 µM] | · | -7%[11.4 µM]
CCCn1c(-c2ccc(F)cc2)nc2c(NCCN(CC)CC)nc(C)nc21 | 3% | 0% | 0% | 11% | 4%
Cc1ccc2nsnc2c1S(=O)(=O)N1CCN(CCc2ccccc2)CC1 | -2% | -7% | 1% | 25µM* | -2%
O=C(Nc1nc(-c2ccc(Cl)s2)cs1)c1cccs1 | -2% | -2% | -4% | -25% | 25µM*
CCS(=O)(=O)Nc1c(C(=O)OC)[nH]c2ccccc12 | 1% | -10% | -1% | -6% | 3%
Oc1ccc(Cc2cc(Cl)cc(Cl)c2O)cc1Cl | -2%[11.5 µM] | 2%[11.4 µM] | -3%[11.5 µM] | 11%[11.4 µM] | -24%[11.4 µM]
Cc1ccc2c(C)nc(Nc3nc(CSc4nnnn4-c4ccccc4)cc(=O)[nH]3)nc2c1 | -1% | 13µM* | -1% | 35% | -2%
CN=C(N)/N=C(\N)Nc1cc2ccccc2c2ccccc12 | -1%[11.5 µM] | -14%[11.4 µM] | -1%[11.5 µM] | -2%[11.4 µM] | 6%[11.4 µM]
COCCSc1ccccc1C(=O)Nc1nccs1 | 0% | 1% | 1% | -8% | -10%
CN1C(=O)CC(N2CCC(c3nc4ccccc4[nH]3)CC2)C1=O (stereo unspecified) | 1% | 6% | -1% | 20µM* | -2%
CC[C@]1(O)C[C@H]2CN(CCc3c([nH]c4ccccc34)[C@](C(=O)OC)(c3cc4c(cc3OC)N(C=O)[C@H]3[C@@](O)(C(=O)OC)[C@H](OC(C)=O)[C@@]5(CC)C=CCN6CC[C@]43[C@H]65)C2)C1 | 3% | -8% | 0% | -9% | ?
SMILES | Casp1 inh | DNA Pol III inh | Casp7 inh | Tau filament bind | 15-hLO inh
CCCc1cc(=O)[nH]c(Nc2ccc(N3CCCCC3)cc2)n1 | -2% | -3% | 0% | 25µM* | -15%
Cc1ccc(/C=N/c2sc3c(c2C#N)CCCCC3)o1 | ? | ? | -10% | 34% | 25µM*
C[C@@H](c1ccccc1)N1C(=O)[C@H]2[C@H]3[C@H](O)[C@H](O)C/C(=N/OCc4ccccc4)[C@H]3CC[C@@H]2C1=O | -3%[11.5 µM] | · | -1%[11.5 µM] | · | 4%[11.4 µM]
COc1cc(Cl)ccc1NC(=O)COc1ccccc1C(=O)N1CCN(c2ccc(O)cc2)CC1 | -3% | -6% | -6% | -27% | 25µM*
C=CCOC(=O)C(C#N)c1nc2ccccc2nc1N1CCN(Cc2ccccc2)CC1 (stereo unspecified) | ? | 0% | -24% | 1.6µM* | -28%
CCOC(=O)CSc1nc2c(c(=O)[nH]c(=O)n2C)n1CCc1ccccc1 | 4% | 11% | -2% | -2% | 3%
COC(=O)c1ccc(NC(=O)N2CCOCC2)cc1 | -1% | 0% | 0% | -5% | -7%
O=C(CC(=O)c1cc(Cl)ccc1O)c1ccccc1 | -3% | 0% | -3% | 25µM* | ?
CC1(C)CC(=O)C2=C(C1)Oc1ncn(Cc3ccco3)c(=N)c1C2c1ccccc1 (stereo unspecified) | -1% | -7% | -5% | 16µM* | -7%
O=C1c2ccccc2C(O)(O)[C@@]1(O)[C@]1(O)C(=O)c2ccccc2C1(O)O | -1%[11.5 µM] | -8%[11.4 µM] | -2%[11.5 µM] | -1%[11.4 µM] | 1%[11.4 µM]
N#CC(C(=O)OC1CCCCC1)c1nc2ccccc2nc1N1CCOCC1 (stereo unspecified) | -9% | 11% | -13% | i | 1%
CCOC(=O)N/N=C1/C[C@@H](O)[C@@H](O)[C@@H]2[C@@H]3C(=O)N(C4CCCCC4)C(=O)[C@H]3CC[C@@H]12 | -1%[11.5 µM] | · | -1%[11.5 µM] | · | 17%[11.4 µM]
CN1CCN(c2ncc3nc(-c4ccc(Cl)cc4)c(=O)n(Cc4cccs4)c3n2)CC1 | · | 9% | ? | 2µM* | 4%
CCCC=O | 0% | -8% | 0% | -11% | -2%
O=C1CCC=C1[C@@H](O)CCc1ccccc1 | 0%[11.5 µM] | · | 0%[11.5 µM] | · | 4%[11.4 µM]
COCc1cc(=O)n2c(-c3ccc(C)cc3)n[nH]c2n1 | -6% | -3% | -8% | 16µM* | 2%
N#C[C@@H](Cc1ccc(O)c(O)c1)C(=O)N1CCc2ccccc21 | 2% | -13% | 0% | -5% | 0.63µM*
CCCCn1cnc2c(SC)ncnc21 | 4%[11.5 µM] | -2%[11.4 µM] | 1%[11.5 µM] | 0%[11.4 µM] | -5%[11.4 µM]
c1ccc(-c2ccc(N3CC4(CCNCC4)C3)cc2)cc1 | -4% | -1% | -2% | 13µM* | -27%
CC(=O)N1CCN(c2ccc(NCc3cccs3)cc2)CC1 | -1% | -4% | 0% | 25µM* | 13µM*
Cc1ccc2nc3c(cc2c1)CN(Cc1ccco1)C(=NCC1CCCO1)S3 (stereo unspecified) | -6% | -16% | -2% | -4% | -29%
COc1ccc(OC)c(N)c1 | -3% | 1% | 6% | 13µM* | -6%
CC(=O)N1CCC2(CCCN(Cc3nccs3)C2)CC1 | -1% | -2% | -1% | -6% | -2%
CC(=O)Nc1ccccc1-c1nc2ccc(C(=O)N3CCN(c4ccccc4)CC3)cc2[nH]c1=O | -4% | -4% | -2% | 16µM* | 3%
COc1cc2[nH]c(=S)n(C3CCCC3)c(=O)c2cc1OC | -6% | -2% | -1% | 40% | 16µM*
